Measured values as given in PubChem BioAssay (NCI).
The panel holds about 83,000 compounds, 20% with a hit somewhere; the sample as a whole holds those more often.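 Plates (96-well) were seeded with cells, treated with compound at one concentration, and incubated for 48 hours before percent growth was determined.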 The source made the active and inactive calls. Rule for the calls: active = growth percent below 10; inactive = the rest.

What was measured:
Test in all cases: NCI-60 one-dose screen, 48 h (100 = growth as untreated, 0 = no growth, -100 = all killed)
Conditions in all cases: 10 µM unless noted
[1] = system: T-47D breast
[2] = system: BT-549 breast
[3] = system: MDA-MB-435 melanoma
[4] = system: SW-620 colon
[5] = system: MCF7 breast
[6] = system: HCT-116 colon
[7] = system: HCC-2998 colon
[8] = system: KM12 colon

Measured: growth

CCCCC(=O)Nc1ncc(Cc2ccc(Cl)cc2)s1
inactive: [1] 56.4% | [2] 65% | [4] 37.7% | [5] 37.4% | [6] 53.6% | [7] 65.8% | [8] 38.8%
active: [3] 0.64%

CO[C@]12C=C/C(=C(/C(=O)OCc3cccnc3)C(=O)CCCCCCCC[C@@]3(OC)C=C/C(=C(/C(=O)OCc4cccnc4)C(=O)CCCCCCCC1)O3)O2
active: [2] -24.7% | [3] -11.8% | [6] -35.5% | [7] -79.2% | [8] -70.4%
inactive: [1] 38.4% | [4] 13.8% | [5] 18.5%

CCOC(=O)c1ccc2[nH]c(O)c(C(=Nc3ccc(N(C)C(=O)CN4CCN(C)CC4)cc3)c3ccccc3)c2c1
inactive: [1] 21.6%
active: [2] -75.9% | [3] -42% | [4] -34.4% | [5] -63.9% | [6] -38.8% | [7] -55.2% | [8] -33.4%

COc1ccc2cc(C(=O)c3coc4ccc(O)cc34)ccc2c1
inactive: [1] 84.2% | [2] 94.2% | [3] 104% | [4] 116% | [5] 37.5% | [6] 94% | [7] 103% | [8] 90.3%

Cc1ccc(NC(=S)NNC(=S)NNc2ccccc2)cc1C
inactive: [1] 98.1% | [2] 120% | [3] 110% | [4] 106% | [5] 98.9% | [6] 116% | [7] 123% | [8] 90.8%

CCNc1cc(-c2cccc(OC(F)(F)F)c2)nc2ccc(N3CCCC3)cc12
inactive: [2] 75.2%
active: [1] -24.6% | [3] 2.21% | [4] 4.43% | [5] 3.29% | [6] -15.9% | [7] 6.29% | [8] 4.19%

Cc1noc(C)c1C(=O)OCc1coc2ccccc2c1=O
inactive: [1] 28% | [2] 69.2% | [3] 59.8% | [4] 32.1% | [5] 49.6% | [6] 41.4% | [7] 105% | [8] 95.8%

CCCCCCNC(=O)Oc1ccc(/C(=C(/C)Cc2ccc(OC)cc2)c2ccc(OCCCN(C)C)cc2)cc1
active: [4] -21.8% | [5] 8.65% | [6] -52.2%
inactive: [1] 18.9% | [2] 79% | [3] 19.5% | [7] 35.2% | [8] 35.6%

O=C(CCCCCCN1CC(=O)N2[C@H](c3cc(Br)cs3)c3[nH]c4ccccc4c3C[C@H]2C1=O)NO
inactive: [1] 17.3% | [2] 68.1% | [3] 22.6% | [5] 33.2% | [6] 13% | [7] 75.1% | [8] 47.2%
active: [4] 8.76%

COc1cccc(NC(=O)Cn2cc(CN3CCN(c4ccnc5cc(Cl)ccc45)CC3)nn2)c1
inactive: [1] 70.7% | [2] 77.2% | [3] 96.7% | [4] 88.8% | [5] 86.7% | [6] 97% | [7] 93% | [8] 78.4%

CCCC(O)Cn1ncc(C(=O)OCC)c1NC(=O)NCc1ccccc1F (stereo unspecified)
inactive: [1] 87.2% | [2] 90.2% | [3] 103% | [4] 105% | [5] 88% | [6] 73.8% | [7] 87.8% | [8] 97.3%

CCNc1nc(-c2ccc(Cl)c(OC)c2)c(-c2ccnc(NCCCNS(=O)(=O)c3ccc(Cl)cc3)n2)s1
inactive: [1] 37.4% | [2] 52% | [3] 24.8% | [4] 80.9% | [5] 66.3% | [6] 42.4% | [7] 102% | [8] 65.3%

CC12CCC3c4ccccc4CCC3(CO1)C2 (stereo unspecified)
inactive: [1] 101% | [2] 121% | [3] 107% | [4] 106% | [5] 97.1% | [6] 117% | [7] 94.2% | [8] 110%

Cc1ccc(-c2nc3nc(-c4ccc(F)cc4)nc(N4CCNCC4)c3o2)cc1
active: [1] -27.4% | [4] -79.3% | [5] -74.2% | [6] -92.1% | [8] -83.7%
inactive: [2] 99.5% | [3] 66% | [7] 19.4%

CCCCNc1ccc(C#N)c(OCCN(CC)CC)c1
inactive: [1] 104% | [2] 98.2% | [3] 104% | [4] 109% | [5] 93.8% | [6] 104% | [7] 108% | [8] 112%

C[C@@H]1CCC[C@H]1CC(N)C(=O)O (stereo partly specified)
inactive: [1] 106% | [2] 106% | [3] 98.6% | [4] 102% | [5] 91.7% | [6] 95.7% | [7] 103% | [8] 106%

COc1cc(N2C(=O)[C@H](O)C2c2ccc(SC)cc2)cc(OC)c1OC (stereo partly specified)
active: [2] -6.32% | [3] -39.5% | [6] 1.16%
inactive: [1] 49.2% | [4] 23.7% | [5] 13.5% | [7] 26.1% | [8] 11.8%

COc1ccc(/C=C2\C(=O)N=C3N2NC(c2cc(Br)ccc2O)C=C(C)N3c2ccccc2)cc1 (stereo unspecified)
inactive: [1] 89.6% | [2] 88% | [3] 94.5% | [4] 104% | [5] 83.7% | [6] 98.1% | [7] 87.1% | [8] 102%

CN[C@]12CC3(C=CC(=O)C=C3)O[C@@]1(Cc1ccc(OC)cc1)N(C)C(=O)N2
inactive: [1] 16.6% | [2] 41.5% | [4] 11.1% | [5] 23.3% | [7] 32.7%
active: [3] 1.71% | [6] -35.2% | [8] 9.7%

CCOC(=O)c1cnc2ccccc2c1Cl
inactive: [1] 102% | [2] 112% | [3] 98.9% | [4] 90.9% | [5] 99.1% | [6] 95.7% | [7] 98.4% | [8] 101%

Cc1cc2c(O)c(-c3cccc(Cl)c3)c3sc(=O)oc3c2cc1C
inactive: [1] 14.8% | [2] 58.8% | [3] 28.9% | [4] 35% | [5] 26.3% | [6] 18.1% | [7] 73.1% | [8] 64.3%

C1=C(N2CCCC2)CCC1
inactive: [1] 104% | [2] 113% | [3] 95.1% | [4] 101% | [5] 91% | [6] 102% | [7] 110% | [8] 109%

Cn1cccc1C(=O)C1C(c2cccc([N+](=O)[O-])c2)C2C3CCCCC3CN2C12C(=O)Nc1ccc(Cl)cc12 (stereo unspecified)
inactive: [1] 36.7% | [2] 53.6% | [3] 56.3% | [4] 54.7% | [5] 34.1% | [6] 14.9% | [7] 64.5% | [8] 42.3%

CC1=C(C(=O)OC(C)C)C(c2ccc3c(c2)OCO3)NC(=S)N1 (stereo unspecified)
inactive: [1] 91.4% | [2] 96% | [3] 106% | [4] 107% | [5] 98.7% | [6] 95.6% | [7] 115% | [8] 108%

O=C1c2c(c3c4ccc(Br)cc4oc3c3[nH]c4ccccc4c23)C(=O)N1O
inactive: [1] 11.8% | [2] 27.6% | [3] 19.1% | [4] 37.3% | [5] 22.4% | [6] 17.9% | [7] 66.9% | [8] 17.1%

N#C/C(=C\c1ccc2ccccc2c1)c1cc2ccccc2[nH]1
inactive: [1] 32.9% | [2] 59.8% | [4] 15.8% | [5] 14.4% | [6] 16.8% | [7] 60.4% | [8] 25.5%
active: [3] -19%

CCS/C(Nc1ccccc1)=C(\C#N)C(=O)N/N=C/c1ccc(Cl)cc1Cl
inactive: [1] 17.8% | [2] 45.4% | [4] 18.6% | [5] 19.3% | [6] 17.5% | [7] 48.4% | [8] 28%
active: [3] -34.5%

O=C(CCC(=O)N/N=C/c1ccccc1O)N/N=C/c1ccccc1O
inactive: [1] 51.5% | [2] 76.5% | [3] 64.8% | [4] 44.8% | [5] 39.9% | [6] 25.9% | [7] 46% | [8] 33%

O=C(/C=C/c1cccs1)c1ccc(Cl)nc1
inactive: [1] 97.3% | [2] 101% | [3] 94.2% | [4] 105% | [5] 67.7% | [6] 91.1% | [7] 111% | [8] 104%

O=C1COCCN1c1ccc(Nc2nc(Cl)nc(OCc3cn(Cc4ccccc4)nn3)n2)cc1
inactive: [1] 68.6% | [2] 90.3% | [3] 96.2% | [4] 88.6% | [5] 62.4% | [6] 91.9% | [7] 63.7% | [8] 90.5%

COc1ccc(C(c2cc(OC)c(OC)c(OC)c2)N2CCN(c3ccccc3)CC2)cc1 (stereo unspecified)
inactive: [1] 81.8% | [2] 93.6% | [4] 74.1% | [5] 72.8% | [6] 62.8% | [7] 93.3% | [8] 65.1%
active: [3] 9.02%

CC(=O)OCc1nc(C#N)c(N(C)C)o1
inactive: [1] 83.9% | [2] 91.2% | [3] 100% | [4] 101% | [5] 92.9% | [6] 93.4% | [7] 97% | [8] 110%
